# Activity calls are given as the source filed them. Calls follow the shape of the dose curve; as a rule, active = well fitted curve in the direction sought with a large enough effect; inconclusive = small, poorly fitted or top-dose-only effect, or another doubt; inactive = no such curve, though single readings can be large or run the other way.
# Target: Alpha-galactosidase (Coffea arabica) (UniProt Q42656)
# Assay: Counterscreen for Glucocerebrosidase Inhibitors: qHTS Assay for Coffee Bean alpha-Galactosidase at pH 4.5 (AID 957)
# Conditions: purified coffee bean alpha-galactosidase, fluorogenic substrate; series mostly up to 76.9 µM
# Outline: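 Fluorogenic read-out: 4-methylumbelliferone at Ex 365/Em 440 nm after NaOH/glycine stop (pH 10). Enzyme 2 nM, 4-MU-alpha-galactoside 80 uM, citrate buffer pH 4.5, 20 min RT; normalized to no-enzyme and enzyme controls.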
# Chain of Alpha-galactosidase (Coffea arabica) (Q42656 whole entry, looked up): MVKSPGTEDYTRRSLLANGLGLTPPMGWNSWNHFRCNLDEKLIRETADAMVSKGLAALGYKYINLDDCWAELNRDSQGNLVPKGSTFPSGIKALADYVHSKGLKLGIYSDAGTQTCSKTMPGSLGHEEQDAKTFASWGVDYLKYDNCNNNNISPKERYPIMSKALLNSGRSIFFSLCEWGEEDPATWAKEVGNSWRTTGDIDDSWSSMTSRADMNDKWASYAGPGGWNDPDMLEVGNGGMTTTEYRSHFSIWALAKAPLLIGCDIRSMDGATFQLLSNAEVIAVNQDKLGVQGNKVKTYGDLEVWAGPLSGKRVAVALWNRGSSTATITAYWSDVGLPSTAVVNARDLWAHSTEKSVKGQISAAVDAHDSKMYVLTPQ
row,Compound,outcome
1,C[N+](C)(C)CCOC(=O)CCC(=O)OCC[N+](C)(C)C,inactive
2,CN(C)CCCN1c2ccccc2Sc2ccc(C(F)(F)F)cc21,inactive
3,Cc1ccc(=O)n(-c2ccccc2)c1,inactive
4,CCCOc1ccccc1-c1nc2n[nH]nc2c(=O)[nH]1,inactive
5,COc1ccccc1N1CCN(CCCNc2cc(=O)n(C)c(=O)n2C)CC1,inactive
6,CN(C)CCOC(c1ccccc1)c1ccccc1,inactive
7,O=C1N(c2ccccc2)c2ccccc2C1(Cc1ccncc1)Cc1ccncc1,inactive
8,Clc1ccccc1C(c1ccccc1)(c1ccccc1)n1ccnc1,inactive
9,C[n+]1cc2c3c(ccc2c2ccc4cc5c(cc4c21)OCO5)OCO3,inactive
10,C[C@]12C=CC(=O)C=C1CC[C@H]1[C@@H]3C[C@@H](O)[C@](O)(C(=O)CO)[C@@]3(C)C[C@H](O)[C@@]12F,inactive
11,O=C(Nc1ccc([N+](=O)[O-])cc1Cl)c1cc(Cl)ccc1O,inactive
12,CC(C)NCC(O)COc1ccc(COCCOC(C)C)cc1 (configuration not stated),inactive

# From PubChem BioAssay (NCATS)
